Measured values reported in PubChem BioAssay AID1159580 (chemical genetic matrix, 2015).
Out of some 5,500 compounds screened, about 2,000 (36%) were called active. Roughly 18% stayed inconclusive and do not appear here. No stated cut-off is given here; in the data, active means normalized growth mostly below about 0.91 (no sharp cut-off); inconclusive means no clear call, values can overlap the other calls; inactive means mostly above about 0.92. Some of the results follow.

Assay: chemical genetic growth profiling, strain panel (AID 1159580);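 further: tested at 20 µM; growth read once vehicle control cultures reached saturation at 30 °C; 1 = growth at the plate median or of vehicle wells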
Conditions: growth OD

Measured: normalized growth

Cc1ccc(S(=O)(=O)NC(=O)NN2CC3CCCC3C2)cc1 (stereo not drawn)
inactive: S. cerevisiae deletion strains, locus YJR043C, strain POL32, stronger effect = lower value 0.991 | S. cerevisiae deletion strains, locus YJR066W, strain TOR1, stronger effect = lower value 0.904 | S. cerevisiae deletion strains, locus YKL009W, strain mrt4, stronger effect = lower value 1.02 | S. cerevisiae deletion strains, locus YKL068W, stronger effect = lower value 1.01 | S. cerevisiae deletion strains, locus YKL085W, strain MDH1 (second series), stronger effect = lower value 1.04 | S. cerevisiae deletion strains, locus YKL085W, strain MDH1, stronger effect = lower value 1.04 | S. cerevisiae deletion strains, locus YKL160W, strain elf1, stronger effect = lower value 0.98 | S. cerevisiae deletion strains, locus YKL190W, strain CNB1, stronger effect = lower value 1.01 | S. cerevisiae deletion strains, locus YKR001C, strain vps1, stronger effect = lower value 1.01 | S. cerevisiae deletion strains, locus YKR026C, strain gcn3, stronger effect = lower value 0.978 | S. cerevisiae deletion strains, locus YKR091W, strain srl3, stronger effect = lower value 0.974 | S. cerevisiae deletion strains, locus YLL001W, strain dnm1, stronger effect = lower value 0.953 | S. cerevisiae deletion strains, locus YLL026W, stronger effect = lower value 0.974 | S. cerevisiae deletion strains, locus YLL041C, strain sdh2, stronger effect = lower value 0.982 | S. cerevisiae deletion strains, locus YLR027C, strain aat2, stronger effect = lower value 0.976 | S. cerevisiae deletion strains, locus YLR039C, strain RIC1, stronger effect = lower value 0.943 | S. cerevisiae deletion strains, locus YLR058C, strain SHM2, stronger effect = lower value 1.01 | S. cerevisiae deletion strains, locus YLR102C, strain apc9, stronger effect = lower value 1.01 | S. cerevisiae deletion strains, locus YLR113W, strain HOG1, stronger effect = lower value 0.974 | S. cerevisiae deletion strains, locus YLR221C, strain rsa3, stronger effect = lower value 0.976 | S. cerevisiae deletion strains, locus YLR258W, strain gsy2, stronger effect = lower value 0.99 | S. cerevisiae deletion strains, locus YLR262C, strain YPT6 (second series), stronger effect = lower value 0.927 | S. cerevisiae deletion strains, locus YLR262C, strain YPT6, stronger effect = lower value 0.967 | S. cerevisiae deletion strains, locus YLR268W, strain sec22, stronger effect = lower value 0.999 | S. cerevisiae deletion strains, locus YLR320W, strain mms22, stronger effect = lower value 0.983 | S. cerevisiae deletion strains, locus YLR330W, strain CHS5, stronger effect = lower value 1 | S. cerevisiae deletion strains, locus YLR342W, strain FKS1 (second series), stronger effect = lower value 0.992 | S. cerevisiae deletion strains, locus YLR342W, strain FKS1, stronger effect = lower value 0.996 | S. cerevisiae deletion strains, locus YLR357W, strain rsc2, stronger effect = lower value 0.989 | S. cerevisiae deletion strains, locus YLR370C, strain arc18, stronger effect = lower value 0.953 | S. cerevisiae deletion strains, locus YLR371W, strain rom2, stronger effect = lower value 1.01 | S. cerevisiae deletion strains, locus YLR384C, strain iki3, stronger effect = lower value 0.993 | S. cerevisiae deletion strains, locus YLR418C, strain cdc73, stronger effect = lower value 1.02 | S. cerevisiae deletion strains, locus YML016C, strain PPZ1, stronger effect = lower value 0.996 | S. cerevisiae deletion strains, locus YML032C, strain rad52, stronger effect = lower value 1.01 | S. cerevisiae deletion strains, locus YML120C, strain ndi1, stronger effect = lower value 1.01 | S. cerevisiae deletion strains, locus YML124C, strain tub3, stronger effect = lower value 1.01 | S. cerevisiae deletion strains, locus YMR058W, strain fet3, stronger effect = lower value 0.958 | S. cerevisiae deletion strains, locus YMR078C, strain ctf18, stronger effect = lower value 1.02 | S. cerevisiae deletion strains, locus YMR125W, strain sto1, stronger effect = lower value 0.966 | S. cerevisiae deletion strains, locus YMR129W, stronger effect = lower value 0.97 | S. cerevisiae deletion strains, locus YMR205C, strain PFK2, stronger effect = lower value 0.991 | S. cerevisiae deletion strains, locus YMR223W, strain ubp8, stronger effect = lower value 1.03 | S. cerevisiae deletion strains, locus YMR231W, strain pep5, stronger effect = lower value 0.989 | S. cerevisiae deletion strains, locus YMR263W, strain SAP30, stronger effect = lower value 1.02 | S. cerevisiae deletion strains, locus YMR307W, strain GAS1, stronger effect = lower value 1.04 | S. cerevisiae deletion strains, locus YNL067W, strain RPL9B, stronger effect = lower value 1.03 | S. cerevisiae deletion strains, locus YNL071W, strain lat1, stronger effect = lower value 0.974 | S. cerevisiae deletion strains, locus YNL153C, strain GIM3, stronger effect = lower value 1 | S. cerevisiae deletion strains, locus YNL183C, strain NPR1, stronger effect = lower value 0.92 | S. cerevisiae deletion strains, locus YNL209W, strain ssb2, stronger effect = lower value 0.977 | S. cerevisiae deletion strains, locus YNL233W, strain BNI4, stronger effect = lower value 1.01 | S. cerevisiae deletion strains, locus YNL248C, strain rpa49, stronger effect = lower value 0.982 | S. cerevisiae deletion strains, locus YNL250W, strain rad50, stronger effect = lower value 1.03 | S. cerevisiae deletion strains, locus YNL271C, strain bni1, stronger effect = lower value 1.01 | S. cerevisiae deletion strains, locus YNL298W, strain CLA4, stronger effect = lower value 1.04 | S. cerevisiae deletion strains, locus YNL307C, strain MCK1, stronger effect = lower value 1.02 | S. cerevisiae deletion strains, locus YNL322C, strain KRE1 (second series), stronger effect = lower value 0.978 | S. cerevisiae deletion strains, locus YNR049C, strain mso1, stronger effect = lower value 0.961 | S. cerevisiae deletion strains, locus YNR052C, strain pop2, stronger effect = lower value 1.01 | S. cerevisiae deletion strains, locus YOL012C, strain htz1 0.86 | S. cerevisiae deletion strains, locus YOL147C, strain pex11, stronger effect = lower value 1.02 | S. cerevisiae deletion strains, locus YOR001W, strain rrp6, stronger effect = lower value 0.99 | S. cerevisiae deletion strains, locus YOR061W, strain CKA2, stronger effect = lower value 0.996 | S. cerevisiae deletion strains, locus YOR069W, strain VPS5, stronger effect = lower value 1.01 | S. cerevisiae deletion strains, locus YOR070C, strain gyp1, stronger effect = lower value 0.985 | S. cerevisiae deletion strains, locus YOR080W, strain dia2, stronger effect = lower value 0.97 | S. cerevisiae deletion strains, locus YOR083W, strain WHI5, stronger effect = lower value 0.982 | S. cerevisiae deletion strains, locus YOR106W, strain vam3, stronger effect = lower value 0.968 | S. cerevisiae deletion strains, locus YOR136W, strain idh2, stronger effect = lower value 1.01 | S. cerevisiae deletion strains, locus YOR144C, strain elg1, stronger effect = lower value 1.01 | S. cerevisiae deletion strains, locus YOR184W, strain ser1, stronger effect = lower value 1 | S. cerevisiae deletion strains, locus YOR231W, strain MKK1, stronger effect = lower value 0.971 | S. cerevisiae deletion strains, locus YOR265W, strain rbl2, stronger effect = lower value 0.967 | S. cerevisiae deletion strains, locus YOR270C, strain vph1, stronger effect = lower value 1.03 | S. cerevisiae deletion strains, locus YOR290C, strain snf2, stronger effect = lower value 0.939 | S. cerevisiae deletion strains, locus YOR316C, strain cot1, stronger effect = lower value 1.01 | S. cerevisiae deletion strains, locus YPL051W, strain arl3, stronger effect = lower value 0.959 | S. cerevisiae deletion strains, locus YPL078C, strain atp4, stronger effect = lower value 0.978 | S. cerevisiae deletion strains, locus YPL106C, strain sse1, stronger effect = lower value 1 | S. cerevisiae deletion strains, locus YPL240C, strain hsp82, stronger effect = lower value 0.985 | S. cerevisiae deletion strains, locus YPL256C, strain CLN2, stronger effect = lower value 0.965 | S. cerevisiae deletion strains, locus YPR119W, strain clb2, stronger effect = lower value 1.01 | S. cerevisiae deletion strains, locus YPR141C, strain kar3, stronger effect = lower value 1.03 | S. cerevisiae deletion strains, locus YPR163C, strain tif3, stronger effect = lower value 1.02 | S. cerevisiae deletion strains, locus YPR167C, strain met16, stronger effect = lower value 1.02 | S. cerevisiae deletion strains, strain wtn01, stronger effect = lower value 1 | S. cerevisiae strains, strain wild type, stronger effect = lower value 0.997
